Results: PubChem BioAssay
For some of these results: Measured potencies and affinities stand elsewhere. The source made the active and inactive calls. Unless noted, no rule for the calls is given here.

Assays:
[1] = antimalarial activity against Dd2 strain (AID 2302;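 active = growth inhibition above 50% at the single 2 µM test dose, taken to imply half-maximal potency below 2 µM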;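 also: 0% = DMSO untreated growth and 100% = chloroquine plus artemisinin killed control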); details: P. falciparum Dd2 in RBCs, LDH growth readout, 72 h; at 2 µM; hits give high values
[2] = HepG2 cytotoxicity, primary screen, cytotoxicity control for P. falciparum antimalarial project, cell-based, ATP luminescence (AID 2303;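 active = inhibition above 50%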;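 also: 0% = DMSO wells and 100% = digitonin-killed cells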); details: HepG2 viability, 24-48 h, at 10 µM, hits give high values
[3] = molecular target: L-lactate dehydrogenase (Plasmodium falciparum (isolate CDC / Honduras)) (UniProt Q27743); experiment: PfLDH activity inhibition – cell lysate, 3D7 strain, counter-screen for P. falciparum growth inhibition project (AID 2304);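 also: 0% = vehicle and 100% = reference inhibitor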; details: P. falciparum 3D7 crude extract, LDH APAD/NBT absorbance; at 2 µM; hits give high values
Sequence of L-lactate dehydrogenase (Plasmodium falciparum (isolate CDC / Honduras)) (Q27743 whole entry, looked up): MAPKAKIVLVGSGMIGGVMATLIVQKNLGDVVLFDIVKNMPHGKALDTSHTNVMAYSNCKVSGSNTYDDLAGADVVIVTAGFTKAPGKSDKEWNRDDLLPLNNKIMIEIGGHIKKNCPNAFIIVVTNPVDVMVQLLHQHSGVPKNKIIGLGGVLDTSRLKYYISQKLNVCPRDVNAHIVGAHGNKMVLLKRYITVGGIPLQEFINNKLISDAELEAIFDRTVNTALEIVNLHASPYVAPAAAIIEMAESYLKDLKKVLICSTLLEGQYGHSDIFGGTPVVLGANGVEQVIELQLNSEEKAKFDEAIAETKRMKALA

[4] = inhibition of 3D7 malaria parasite growth – strain 3D7 (AID 2306);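 also: 0% = DMSO wells and 100% = chloroquine plus artemisinin control wells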; details: P. falciparum 3D7 erythrocytic growth, LDH absorbance, 72 h; at 2 µM; hits give high values
[5] = molecular target: Calcium-dependent protein kinase 1 (Plasmodium falciparum (isolate 3D7)) (UniProt P62344); experiment: PfCDPK1 kinase inhibitors, biochemical, TCAMS library (AID 1159585; cut-off not given, nearly all actives have IC50 up to about 0.98 µM;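 also: inhibitors leave more ATP so luminescence rises with inhibition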); details: recombinant PfCDPK1, Kinase-Glo ATP depletion luminescence
Sequence of Calcium-dependent protein kinase 1 (Plasmodium falciparum (isolate 3D7)) (P62344 whole entry, looked up): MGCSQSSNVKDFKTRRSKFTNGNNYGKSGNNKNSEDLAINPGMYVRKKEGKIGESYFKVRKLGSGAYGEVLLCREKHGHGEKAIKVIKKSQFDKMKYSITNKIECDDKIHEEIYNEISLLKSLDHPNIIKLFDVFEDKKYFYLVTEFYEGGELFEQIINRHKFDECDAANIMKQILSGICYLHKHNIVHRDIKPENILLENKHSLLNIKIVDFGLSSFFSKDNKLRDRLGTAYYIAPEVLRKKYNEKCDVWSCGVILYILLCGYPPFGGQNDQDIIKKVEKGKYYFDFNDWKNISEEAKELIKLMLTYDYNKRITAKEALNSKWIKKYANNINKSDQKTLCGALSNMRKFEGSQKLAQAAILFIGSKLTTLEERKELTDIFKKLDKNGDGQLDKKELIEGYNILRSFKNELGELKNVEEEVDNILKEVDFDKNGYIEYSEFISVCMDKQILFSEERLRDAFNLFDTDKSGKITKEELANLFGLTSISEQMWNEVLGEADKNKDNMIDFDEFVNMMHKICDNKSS

[6] = molecular target: Plasmodium falciparum protein kinase 6 (PK6, PF3D7_1337100) (UniProt Q8IDW1); experiment: PfPK6 kinase inhibitors, biochemical, TCAMS library (AID 1159586); details: recombinant PfPK6, Kinase-Glo ATP depletion luminescence
Sequence of Plasmodium falciparum protein kinase 6 (PK6, PF3D7_1337100) (Q8IDW1 1-305): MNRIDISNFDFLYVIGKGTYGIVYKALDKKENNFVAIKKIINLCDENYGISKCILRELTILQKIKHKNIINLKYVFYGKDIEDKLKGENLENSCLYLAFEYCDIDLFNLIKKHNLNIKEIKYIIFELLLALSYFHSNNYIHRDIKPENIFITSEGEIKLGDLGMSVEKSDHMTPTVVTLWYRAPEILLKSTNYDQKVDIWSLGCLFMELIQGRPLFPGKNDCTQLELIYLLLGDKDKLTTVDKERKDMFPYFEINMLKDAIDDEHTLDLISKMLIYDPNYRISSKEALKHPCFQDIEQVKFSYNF

[7] = molecular target: Protein kinase 7 (PK7), Plasmodium falciparum 3D7 (PF3D7_0213400) (UniProt Q7YTF7); experiment: inhibition of Plasmodium PK7 catalytic activity – biochemical, TCAMS antimalarial set, Kinase-Glo luminescence (AID 1159587); details: recombinant PfPK7, Kinase-Glo ATP depletion luminescence
Sequence of Protein kinase 7 (PK7), Plasmodium falciparum 3D7 (PF3D7_0213400) (Q7YTF7 1-343): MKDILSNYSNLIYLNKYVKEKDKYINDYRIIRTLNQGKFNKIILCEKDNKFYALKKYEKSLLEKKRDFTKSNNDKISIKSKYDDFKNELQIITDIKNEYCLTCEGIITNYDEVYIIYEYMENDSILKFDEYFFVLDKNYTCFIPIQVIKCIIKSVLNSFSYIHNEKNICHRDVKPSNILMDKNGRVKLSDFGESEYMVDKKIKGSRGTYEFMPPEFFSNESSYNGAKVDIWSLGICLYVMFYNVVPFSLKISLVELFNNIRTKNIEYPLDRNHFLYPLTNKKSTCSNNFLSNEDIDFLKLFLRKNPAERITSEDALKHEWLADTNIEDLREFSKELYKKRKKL

[8] = molecular target: Calcium-dependent protein kinase 4 (Plasmodium falciparum (isolate 3D7)) (UniProt Q8IBS5); experiment: PfCDPK4 kinase inhibitors, biochemical, TCAMS library (AID 1159588; cut-off not given, nearly all actives have IC50 up to about 0.91 µM); details: recombinant PfCDPK4, Kinase-Glo ATP depletion luminescence
Sequence of Calcium-dependent protein kinase 4 (Plasmodium falciparum (isolate 3D7)) (Q8IBS5 whole entry, looked up): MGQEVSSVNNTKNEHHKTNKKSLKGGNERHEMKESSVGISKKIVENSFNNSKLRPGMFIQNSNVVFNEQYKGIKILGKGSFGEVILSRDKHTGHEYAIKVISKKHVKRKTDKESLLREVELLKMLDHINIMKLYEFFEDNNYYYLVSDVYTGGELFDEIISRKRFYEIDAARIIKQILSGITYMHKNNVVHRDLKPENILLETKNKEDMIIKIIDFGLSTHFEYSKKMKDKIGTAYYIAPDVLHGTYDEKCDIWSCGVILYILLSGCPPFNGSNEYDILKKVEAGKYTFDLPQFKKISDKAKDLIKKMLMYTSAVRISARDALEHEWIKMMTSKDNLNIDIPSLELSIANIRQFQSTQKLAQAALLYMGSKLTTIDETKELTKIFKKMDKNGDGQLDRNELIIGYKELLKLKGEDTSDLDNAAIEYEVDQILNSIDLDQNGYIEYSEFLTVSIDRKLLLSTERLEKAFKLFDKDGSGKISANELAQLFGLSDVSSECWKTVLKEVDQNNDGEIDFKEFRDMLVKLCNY

Cc1cc(N2CCCC2)nc(Nc2ccc(NC(=O)Cc3ccccc3)cc2)n1
active: growth inhibition [1] 72% | inhibition [2] 71% | growth inhibition [4] 102%
inactive: inhibition [3] -4% | outcome [5] | outcome [6] | outcome [7] | outcome [8]

O=c1cc(NCCCCNCc2cccc(C(F)(F)F)c2)[nH]c2ccccc12
active: growth inhibition [4] 94%
inactive: growth inhibition [1] 34% | inhibition [2] 13% | inhibition [3] -1% | outcome [5] | outcome [6] | outcome [7] | outcome [8]

Nc1nc(N)c2c(ccc3c2ccn3CC2CC2)n1
inactive: growth inhibition [1] 3% | inhibition [2] 46% | inhibition [3] -4% | outcome [5] | outcome [6] | outcome [7] | outcome [8]
active: growth inhibition [4] 96%

CC(C)NCc1ccc(-c2ccc(-c3nc4ccc(C(F)(F)F)cc4[nH]3)cc2)cc1
active: growth inhibition [1] 98% | growth inhibition [4] 100%
inactive: inhibition [2] 16% | inhibition [3] 0% | outcome [5] | outcome [6] | outcome [7] | outcome [8]

O=C(CNC1CCCCC1)Nc1cccc(C(=O)Nc2cccc(C(F)(F)F)c2)c1
active: growth inhibition [1] 80% | growth inhibition [4] 93%
inactive: inhibition [2] 17% | inhibition [3] -6% | outcome [5] | outcome [6] | outcome [7] | outcome [8]

CCCCCCOc1ccc(C(=O)NCCCC2CCN(CCCCCNC(=O)C=Cc3ccc(Cl)c(Cl)c3)CC2)cc1
inactive: growth inhibition [1] 25% | inhibition [2] 22% | inhibition [3] -2% | outcome [5] | outcome [6] | outcome [7] | outcome [8]
active: growth inhibition [4] 94%

CCCCNC[C@@H](O)[C@H](Cc1ccccc1)NC(=O)c1cc2c3c(c1)c(CC)cn3CCS(=O)(=O)N2C
inactive: inhibition [2] -6% | inhibition [3] -3% | outcome [5] | outcome [6] | outcome [7] | outcome [8]
active: growth inhibition [1] 98% | growth inhibition [4] 99%

Cc1c[nH]c2ccc(/C=C/C(=O)NC3CCC(CCN4CCc5ccc(C#N)cc5CC4)CC3)cc12 (stereo not given)
inactive: inhibition [2] 9% | inhibition [3] 0% | outcome [5] | outcome [6] | outcome [7] | outcome [8]
active: growth inhibition [1] 91% | growth inhibition [4] 101%

CN(C)CCN(C)Cc1ccc(-c2cccc(NC(=O)c3cccc(C#N)c3)c2)cc1
inactive: growth inhibition [1] 11% | inhibition [2] 23% | inhibition [3] -4% | outcome [5] | outcome [6] | outcome [7] | outcome [8]
active: growth inhibition [4] 94%

COc1cc(NC2=C(c3ccccc3)C(=O)c3ccccc32)ccn1
active: growth inhibition [1] 96% | growth inhibition [4] 96%
inactive: inhibition [2] 7% | inhibition [3] 4% | outcome [5] | outcome [6] | outcome [7] | outcome [8]

COc1ccc2nc3cc(Cl)ccc3c(NCCCN3CCNCC3)c2c1
inactive: inhibition [2] 18% | inhibition [3] -3% | outcome [5] | outcome [6] | outcome [7] | outcome [8]
active: growth inhibition [1] 74% | growth inhibition [4] 104%

CCNc1cc(C(=O)N[C@@H](Cc2ccccc2)[C@H](O)CN[C@H](C)c2ccccc2)cc(N2CCCC2=O)c1
active: growth inhibition [1] 99% | growth inhibition [4] 97%
inactive: inhibition [2] -1% | inhibition [3] 6% | outcome [5] | outcome [6] | outcome [7] | outcome [8]

CC(=O)Nc1cc(C(=O)Nc2cccc(-c3cccc(-c4nc5c(C)cccc5[nH]4)c3)c2)ccc1C
active: growth inhibition [1] 62% | growth inhibition [4] 100%
inactive: inhibition [2] 25% | inhibition [3] 1% | outcome [5] | outcome [6] | outcome [7] | outcome [8]

CNC(=O)c1cnc(Nc2ccc(OCC(O)CN(C)C)cc2)nc1Nc1cccc(OC)c1 (stereo not given)
active: growth inhibition [1] 97% | growth inhibition [4] 103%
inactive: inhibition [2] 31% | inhibition [3] 1% | outcome [5] | outcome [6] | outcome [7] | outcome [8]

Fc1cc(Cl)ccc1Nc1ccnc2cc(-c3ccc(CN4CCSCC4)o3)ccc12
active: growth inhibition [1] 99% | growth inhibition [4] 100%
inactive: inhibition [2] 17% | inhibition [3] 0% | outcome [5] | outcome [6] | outcome [7] | outcome [8]

COc1ccc(-c2ccc(NC(=O)c3ccc(C#N)cc3)cc2)cc1CN1CCNCC1
inactive: growth inhibition [1] 42% | inhibition [2] 23% | inhibition [3] 0% | outcome [5] | outcome [6] | outcome [7] | outcome [8]
active: growth inhibition [4] 96%

COc1cccc(C(=O)NCc2n[nH]c(=S)n2-c2ccc(Cl)c(Cl)c2)c1
active: growth inhibition [1] 100% | growth inhibition [4] 102%
inactive: inhibition [2] -1% | inhibition [3] 5% | outcome [5] | outcome [6] | outcome [7] | outcome [8]

CCCCN1CCN(CCCNc2c3ccccc3nc3ccccc23)CC1
active: growth inhibition [1] 70% | growth inhibition [4] 101%
inactive: inhibition [2] 26% | inhibition [3] -7% | outcome [5] | outcome [6] | outcome [7] | outcome [8]

CC[C@H](C)CNC(=O)c1cncc(-c2ccc(CNCC3CNCCCO3)cc2)c1 (stereo not given in full)
active: growth inhibition [4] 100%
inactive: growth inhibition [1] -2% | inhibition [2] -5% | inhibition [3] -1% | outcome [5] | outcome [6] | outcome [7] | outcome [8]

c1ccc(-n2ncc(CNCc3ccc(-c4cccc(-c5nc6ccccc6[nH]5)c4)cc3)n2)cc1
inactive: growth inhibition [1] 9% | inhibition [2] 21% | inhibition [3] 3% | outcome [5] | outcome [6] | outcome [7] | outcome [8]
active: growth inhibition [4] 94%
